# Laboratory results from PubChem BioAssay AID1852 (Sanford-Burnham Center for Chemical Genomics, 2009).
# Screen size: about 2,500 compounds; about 1,100 (44%) were called active. So high a share suggests a set chosen from earlier hits. This is one part of the list. Unmarked numbers belong to inactive results.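 The calls were made as follows: active = inhibition above 50% at 4 µM in the single-point screen; inactive = inhibition of 50% or less.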
# Test: TNF-a-driven NF-kB reporter inhibitors, primary screen, selectivity assay for NOD1/NOD2 signaling inhibitor project, cell-based, HEK293T NF-kB-Luc, luminescence (AID 1852)
# Conditions: TNF-a induced, 14 h, at 4 µM, stronger effect = higher value
row,Compound,inhibition
1,CCCCN(c1ccccc1)c1ncnc(N)c1[N+](=O)[O-],83.7% (active)
2,C=CCSc1nc2ccccc2n1C(=O)/C=C/c1ccc(OC)c(OC)c1,89.7% (active)
3,C=CCNC(=S)N/N=C(\C)c1ccccn1,111% (active)
4,Cc1ccccc1NC(=O)C1CCN(c2cc(-c3ccccc3)nc3ncnn23)CC1,46%
5,Nc1ncnc(Nc2ccccn2)c1[N+](=O)[O-],22.8%
6,O=C(NCc1ccccc1)c1sc(=S)n2c1[nH]c(=O)c1ccccc12,73.6% (active)
7,CS(=O)(=O)c1ccc(S(=O)CC(=O)OCc2ccccc2)c([N+](=O)[O-])c1 (stereo not given),50.2% (active)
8,CCOC(=O)c1ccc(NC(=O)c2ccc(C)c(S(=O)(=O)N3CCOCC3)c2)cc1,47.7%
9,COc1cc([N+](=O)[O-])cc(/C=C2/SC(=S)N(Cc3ccccc3)C2=O)c1O,81.1% (active)
10,O=C(c1cc(COc2c(F)cccc2F)on1)N1CCC(c2ccncc2)CC1,41.3%
11,COc1ccc(C(=O)N/N=C/c2ccc(OC(=O)c3cccc4ccccc34)c([N+](=O)[O-])c2)cc1,41.6%
12,COc1ccc(NS(=O)(=O)c2ccc3oc(SC(C)C(N)=O)nc3c2)cc1 (stereo not given),2.2%
13,CCOC(=O)c1c(NC(=O)CSc2ncn[nH]2)sc(C)c1C,37.2%
14,C/C=C/Cn1c(SCCCc2ccccc2)nc2c1c(=O)[nH]c(=O)n2C,5.5%
15,CC(=O)c1ccc(N2CCN(S(=O)(=O)c3ccc4c(c3)CC(C)N4C(C)=O)CC2)cc1 (stereo not given),47.2%
16,Cc1nn(-c2ccccc2)c(Cl)c1CN(C(=O)CCl)c1cccc2ccccc12,14.9%
17,Cn1c(=O)c([N+](=O)[O-])c(N2CCN(Cc3ccc4c(c3)OCO4)CC2)c2ccccc21,18.3%
18,COC(=O)Cc1[nH]n(-c2nc3ccccc3s2)c(=O)c1C(C)=Nc1ccc(C)cc1,55.7% (active)
19,Cc1oc2c(C)c3oc(=O)c(CCC(=O)O)c(C)c3cc2c1-c1ccccc1,47%
20,Cc1ccc(-c2nn(CCC(=O)O)cc2/C=C\C(=O)c2ccc(Br)cc2)cc1,94.7% (active)
21,O=C(CSc1nc2scc(-c3ccccc3)c2c(=O)[nH]1)Nc1ccccc1,32.9%
22,CCC1Sc2ccc(S(=O)(=O)Nc3ccc(OC)c(OC)c3)cc2NC1=O (stereo not given),51.8% (active)
23,O=C(Nc1ccc(S(=O)(=O)N2CCCCC2)cc1)c1ccc(CN2CCOCC2)cc1,73.2% (active)

row,Compound,inhibition
1,CSc1ncccc1C(=O)N1CCN(S(=O)(=O)c2cc(C)ccc2C)CC1,-21.1%
2,Cc1cccc(N2CCN(C(=O)Cc3cn(C)c4ccccc34)CC2)c1C,-31.6%
3,Cc1sc2nc(-c3ccccn3)[nH]c(=O)c2c1-c1ccccc1,37.1%
4,Cc1oc2c(c1C(=O)NCc1cccnc1)C(=O)c1ccccc1C2=O,97.7% (active)
5,Cc1ccc(Sc2c(C=O)c3ccccc3n2C)cc1,86.4% (active)
6,CC1CCc2nc(NC(=O)CSc3nc4ccccc4o3)sc2C1 (stereo not given),12%
7,O=[N+]([O-])c1ccc2ncnc(N3CCN(Cc4ccc5c(c4)OCO5)CC3)c2c1,97.2% (active)
8,O=C(c1[nH]nc2c1CCc1ccccc1-2)N1CCN(Cc2ccc3c(c2)OCO3)CC1,45.6%
9,O=C(c1cc(COc2ccc3ncccc3c2)on1)N1CCCCCC1,31.2%
10,COc1cccc(C(=O)N/N=C(/c2ccccc2)c2ccccn2)c1,62.2% (active)
11,COc1ccc(CNS(=O)(=O)c2ccc3c(c2)CC(C)N3C(=O)C2CC2)cc1 (stereo not given),30%
12,COc1ccc(C(=O)Nc2nc3ccccc3s2)c(OC)c1,88% (active)
13,COc1ccc(NC(=O)c2cc(-c3ccco3)nc3ccccc23)cc1S(=O)(=O)N1CCOCC1,45.6%
14,Cc1ccc(C(=O)Nc2ncc([N+](=O)[O-])s2)cc1,3.8%
15,O=[N+]([O-])c1ccc(O)c(/C=N/NC(=S)Nc2ccc(Cl)cc2Cl)c1,105% (active)
16,COc1cccc(-n2c(CN3CCN(c4ccccc4)CC3)nc3ccc([N+](=O)[O-])cc3c2=O)c1,-0.2%
17,COc1ccc(-c2nnc(Sc3nc4ccccc4o3)c3ccccc23)cc1,-25.6%
18,Cc1ccnc(OC(C(=O)O)C(OCc2ccccc2)(c2ccc(F)cc2)c2ccc(F)cc2)n1 (stereo not given),-7.9%
19,COc1cc(/C=N/Nc2nc3c(c(=O)n(C)c(=O)n3C)n2Cc2ccccc2)ccc1OC(=O)c1ccco1,52.5% (active)
20,Cc1cc(C)cc(NC(=O)CSc2nnc(Cc3cccn3C)n2-c2ccc(F)cc2)c1,59.6% (active)
21,Cc1c(NS(=O)(=O)c2ccc3c(c2)OCCO3)cccc1-c1nc2cccnc2s1,48.1%
22,CC1CCc2c(sc(NC(=O)c3cccs3)c2C(=O)O)C1 (stereo not given),-35.7%
23,O=C(OCn1ncc(Cl)c(Cl)c1=O)c1ccc(F)cc1,83.1% (active)

row,Compound,inhibition
1,Cc1ccc(O)c(C(=O)c2cc(C#N)c3nc4ccccc4n3c2)c1,33%
2,Cc1ccc(C(=O)NC(C#N)=C(Cl)Cl)cc1,94.7% (active)
3,O=C(Nc1ccc(Oc2cccnc2)nc1)c1ccc(C(F)(F)F)cc1,42.6%
4,COc1ccc(CCN2C(=S)N(c3ccc(Cl)cc3)C(=O)C2CC(N)=O)cc1OC (stereo not given),17.3%
5,C(=N\Nc1nc(-c2ccccn2)nc2ccccc12)/c1ccccc1,78.9% (active)
6,O=C(CCl)Nc1ccccc1Sc1ccc(Cl)cc1,33.5%
7,O=C(Nc1ccc(N2CCN(C(=O)c3ccccc3F)CC2)cc1)c1cncc(Br)c1,72.9% (active)
8,Oc1ccc2ccccc2c1N=Nc1ccccn1,95.8% (active)
9,Cn1c(=O)c2c(nc(Oc3ccc4ccccc4c3)n2C)n(C)c1=O,40.5%
10,CC(Nc1ncnc2sccc12)c1ccccc1 (stereo not given),35.1%
11,O=C(NCc1cccnc1)/C(=C/c1ccc(-c2cccc(Cl)c2)o1)S(=O)(=O)c1ccccc1,99.5% (active)
12,O=C(Nc1ccc(S(=O)(=O)N2CCCC2)cc1)c1ccc(Br)o1,6%
13,COc1ccccc1NS(=O)(=O)c1cccc(NC(=O)Nc2ccc(Cl)cc2)c1,46.4%
14,COc1ccc(-c2cn[nH]c2-c2ccc(OCc3ccccc3F)cc2O)cc1OC,-1.5%
15,O=C(Nc1nnc(C2CC2)s1)c1cccc(S(=O)(=O)N2CCc3ccccc32)c1,9.3%
16,O=C(Nc1ccc(Oc2ccccc2)cc1)C1CCN(c2c3c(nc4ncnn24)CCC3)CC1,62% (active)
17,Cc1ccc(Nc2nc(N)nc(CCl)n2)c(C)c1,25.1%
18,NC(=O)c1sc2nc3c(c(-c4cccs4)c2c1N)CCCCC3,90% (active)
19,Cc1ccc2nc(-c3ccc4c(c3)OCCO4)cn2c1,51.3% (active)
20,Cc1cccc(N2CCN(C(=O)CCCCCn3c(=S)[nH]c4ccc(N5CCOCC5)cc4c3=O)CC2)c1C,-10.2%
21,O=c1c2ccccc2nc(/C=C/c2ccc([N+](=O)[O-])o2)n1CCCO,98.8% (active)
22,CC(C)NC(=S)NC(c1ccccc1)(c1ccccc1)c1ccccc1,19.3%
23,CC(C)(C)OC(=O)N[C@@H](Cc1ccccc1)c1nnc(S(=O)(=O)Cc2cccc(F)c2)o1,-10.8%

row,Compound,inhibition
1,COc1ccc(CNc2ncnc3ccccc23)cc1,65.6% (active)
2,Cn1c(SC2=CS(=O)(=O)c3ccccc32)nc2ccccc21,56% (active)
3,C/C(=N\NC(=O)c1c(C)nc2ccccn12)c1ccc(O)cc1O,69.2% (active)
4,CN(Cc1nccs1)C(=O)c1cc(COc2cccc3cnccc23)on1,66.3% (active)
5,O=C(CCCN1C(=O)/C(=C/c2ccccc2Cl)SC1=S)NNC(=O)c1ccc(Cl)cc1,76.9% (active)
6,Cc1conc1NC(c1cccs1)c1ccc2cccnc2c1O (stereo not given),14.1%
7,Cc1ccc2cccc(NS(=O)(=O)c3ccccc3)c2n1,62.8% (active)
8,CCCCCCCn1c2c(c(=N)c3c1CCC3)CCCC2,76.9% (active)
9,COC(CNC(=O)c1c[nH]c2ccc(S(=O)(=O)N3CCOCC3)cc2c1=O)OC,9.8%
10,CCCCCCc1cc2cc(S(=O)(=O)c3ccc(F)c(Cl)c3)c(=O)oc2cc1O,38.7%
11,COc1ccccc1OCCCOc1cccc(/C=C2\SC(=O)NC2=O)c1,3.3%
12,Nc1nc(CCl)nc(Nc2ccc3ccccc3c2)n1,-13.4%
13,CC(=O)c1ccc(NC(=O)c2noc3c2CCC3)cc1,35.4%
14,Cc1cc(NC(=O)c2ccccc2NS(=O)(=O)c2c(C)c(C)cc(C)c2C)no1,9.8%
15,Cc1ccc(Sc2ccc(/C=C3/C(=O)NN(c4ccccc4)C3=O)o2)cc1,-8.6%
16,COc1ccc(C(=O)/C=C/C(=O)N(CC(=O)NC2CCCCC2)Cc2ccccc2OC)c(O)c1,33.1%
17,COc1ccc(-c2cc(C(F)(F)F)nc(S(=O)(=O)CCCC(=O)Nc3cccc(O)c3)n2)cc1OC,81.5% (active)
18,S=c1[nH]nc(-c2cc(-c3ccccc3)n[nH]2)n1/N=C/C(Br)=C/c1ccccc1,105% (active)
19,COc1ccc(OC)c(CCNC(=O)C(C)n2nc(C)c3c(C)n(-c4ccc(C)cc4)nc3c2=O)c1 (stereo not given),49.3%
20,CCOC(=O)c1oc2ccc(S(=O)(=O)n3nc(-c4ccc(OC)cc4)cc3N)cc2c1C,60.2% (active)
21,Cc1nc2ccc(NS(=O)(=O)c3c(C)c(C)cc(C)c3C)cc2s1,61.8% (active)
